From PubChem BioAssay AID504914 (The Scripps Research Institute Molecular Screening Center, 2011) come the findings set out here.

The other results are listed elsewhere or left out. The source made the active and inactive calls. No rule for the calls is given here.

The assay deals with 5-hydroxytryptamine receptor 5A (Homo sapiens) (UniProt P47898). As to the kind of experiment: HTR5A inverse agonists, counter-screen for OPRM1-OPRD1 inverse agonist project, cell-based, luminescence (AID 504914).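 Also: 0% = cells with DMSO and 100% = no-cell wells with DMSO.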 As to conditions: HTR5A-expressing cells, inverse agonism, at 9.3 µM, active compounds read high.
Chain of 5-hydroxytryptamine receptor 5A (Homo sapiens) (P47898 whole entry, looked up): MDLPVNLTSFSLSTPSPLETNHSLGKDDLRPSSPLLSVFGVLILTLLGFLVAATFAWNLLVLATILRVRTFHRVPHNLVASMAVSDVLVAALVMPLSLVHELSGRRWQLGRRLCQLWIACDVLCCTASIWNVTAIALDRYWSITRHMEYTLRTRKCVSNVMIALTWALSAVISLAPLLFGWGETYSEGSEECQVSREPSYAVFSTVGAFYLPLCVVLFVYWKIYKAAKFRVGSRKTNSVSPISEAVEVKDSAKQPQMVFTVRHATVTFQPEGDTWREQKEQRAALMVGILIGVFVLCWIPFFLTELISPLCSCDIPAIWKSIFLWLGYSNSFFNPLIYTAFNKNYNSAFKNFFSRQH
In the case of `Cc1cccc(N=Nc2c(O)[nH]c3ccc(F)cc23)c1`, the inhibition – broadly, the change of the read-out against control, counted positive when it falls – is 22.6% (inactive).
For `O=C1C(=O)N(c2ccccc2)c2ccccc21` the value was 19% (inactive); for `CN(O)C(=S)c1ccccc1`, 26.7% (inactive); for `CN(C)/C=C1/Nc2ccccc2C1=O`, 5.59% (inactive).
For `CN(c1ccccc1)S(=O)(=O)c1ccc(NC(=O)COc2ccccc2)cc1` the value was -4.8% (inactive); for `Oc1ccc(N=Nc2nccs2)c(O)c1`, 23.3% (inactive).
On to `C=CCn1c(N)c(C(=O)OCC(C)C)c2nc3ccccc3nc21`, for which the inhibition was 10.8% (inactive).
As for `Cc1ccc2c(c1)C(O)(CC(=O)c1cccnc1)C(=O)N2` (stereo not drawn), the figure is 0% (inactive); as for `Cc1ccc(NNC(=O)c2cccs2)cc1Cl`, -15% (inactive).
For `O=C1C(=O)N(CC2COc3ccccc3O2)c2ccccc21` (stereo not drawn), the inhibition is 12% (inactive).
With `CCOC(=O)CN1C(=O)C(O)(CC(=O)c2ccccn2)c2ccccc21` (stereo not drawn), the inhibition is 10.2% (inactive).
As for `COC(=O)Cc1c(-c2[nH]c3ccccc3c2CC(=O)OC)[nH]c2ccccc12`, the figure is -66.2% (inactive); as for `Cc1ccc(C(=O)CNc2ccc(F)cc2)cc1`, -0.52% (inactive).
For `CC(C)OC(=O)CN1C(=O)C(=O)c2ccccc21`, the inhibition was 4.72% (inactive).
As for `Cc1cccc2c1N(CC(=O)OC(C)C)C(=O)C2=O`, the figure is -14.5% (inactive).
As for `Cc1ccc(NC2(C#N)C(=O)Nc3ccccc32)cc1` (stereo not drawn), the figure is -97.2% (inactive).
On to `CSCCC(NC(=O)COc1ccccc1)C(=O)OCC(=O)c1cc2ccccc2o1` (stereo not drawn), for which the inhibition was 12% (inactive).
For `N#CC1=C(N)C(C#N)(C#N)[C@H](c2ccsc2)[C@H]2COCC=C12` the value was -8.6% (inactive).
